# Data as given in PubChem BioAssay AID1851 (National Center for Advancing Translational Sciences (NCATS), 2009).
# The whole screen tested about 16,000 compounds, of which about 5,100 (32%) were called active. Another 25% or so got no clear call; they are omitted. This is one part of the list. Unmarked numbers belong to inactive results. Calls come from the whole dose curve; as a rule, active = well fitted curve in the direction sought with a large enough effect; inconclusive = small, poorly fitted or top-dose-only effect, or effect the other way; inactive = no such curve, though single readings can be large or run the other way.
# Target: Cytochrome P450 3A4 (Homo sapiens) (UniProt P08684)
# Experiment: Cytochrome panel assay with activity outcomes
# Details: recombinant CYP, pro-luciferin dealkylation, luminescence, p450-cyp3a4; series mostly up to 57.1 µM
# % is set by controls: 0 for no effect and ±100 for the full control effect.
# Cytochrome P450 3A4 (Homo sapiens), sequence (P08684 whole entry, looked up): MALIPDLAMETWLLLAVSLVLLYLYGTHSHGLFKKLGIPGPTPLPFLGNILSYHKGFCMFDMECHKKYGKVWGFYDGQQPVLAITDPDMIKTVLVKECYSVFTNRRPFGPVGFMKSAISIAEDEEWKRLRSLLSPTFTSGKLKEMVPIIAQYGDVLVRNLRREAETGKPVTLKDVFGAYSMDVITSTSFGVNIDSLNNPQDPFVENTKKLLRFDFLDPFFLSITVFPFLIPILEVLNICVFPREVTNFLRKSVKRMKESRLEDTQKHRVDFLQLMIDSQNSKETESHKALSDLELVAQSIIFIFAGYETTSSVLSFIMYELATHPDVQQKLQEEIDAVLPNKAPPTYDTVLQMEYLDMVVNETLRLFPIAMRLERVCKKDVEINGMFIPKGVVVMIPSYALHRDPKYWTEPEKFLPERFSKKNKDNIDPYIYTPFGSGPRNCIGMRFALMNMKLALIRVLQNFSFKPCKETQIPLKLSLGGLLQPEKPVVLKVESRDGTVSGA
Compound,AC50,"activity, negative = inhibition"
COc1cccc(C(C#N)N2N=C(C)CC2(C)C)c1O (stereo unspecified),inactive,–
CC(NC(=O)CSc1nc(=O)cc(N)n1CCc1ccccc1)c1ccccc1 (stereo unspecified),0.178 µM (active),–
O=[N+]([O-])c1ccc(N2CCOCC2)nc1,–,-4.02% [at 2.29 µM]
CCOC(=O)NC(NC(=O)OCC)C(=O)c1ccc(F)cc1,inactive,–
Cc1ccc2c(c1)N(CCC(=O)NCc1cccnc1)C(=O)CO2,3.55 µM (active),–
CO[C@@H](C(C)C)[C@@H](C)[C@@H]1OC(=O)C[C@@H]1O,–,-9.77% [at 11.4 µM]
O=C(O)/C=C\C(=O)N1Cc2cc3ccccc3nc2C1,–,-8.05% [at 11.4 µM]
COc1cccc(-c2ccc3ncnc(NCc4ccc(OC)cc4OC)c3c2)c1,2.51 µM (active),–
COc1ccccc1N1CCN(CCCCNS(=O)(=O)c2cccc3c(N(C)C)cccc23)CC1,2.51 µM (active),–
Cc1ccc(C)c(-c2nn(-c3cc(N4CCN(CCO)CC4)ccc3[N+](=O)[O-])c(=O)c3ccccc23)c1,12.6 µM (active),–
CCOc1ccc(C2C(C(=O)O)c3ccccc3C(=O)N2CCN2CCOCC2)cc1 (stereo unspecified),inactive,–
COC(=O)c1cc(C#N)c(Oc2ccc(OC)cc2)nc1C,14.1 µM (active),–
C[C@@H](c1ccccc1)N1C(=O)[C@@H]2[C@H]3C(=CC[C@H]2C1=O)C(=O)[C@H]1O[C@H]1[C@H]3O,–,-19.9% [at 11.4 µM]
COc1ccc(C)cc1NC(=O)CSc1nnc(-c2ccc(OC)c(OC)c2)n1N,7.94 µM (active),–
Cc1ccc(/C=N/NC(=O)CSc2nc3ccccc3n2C)s1,–,-26.5% [at 2.29 µM]
COc1ccc(NC(=O)OC(C)C)cc1,–,-9.73% [at 2.29 µM]
O=C(CSc1nc2ccccc2s1)NNC(=S)Nc1ccc(Br)cc1,2.51 µM (active),–
CCC/C=C(\CCC)C(NS(=O)(=O)c1cccs1)c1ccc(C(=O)OC)cc1 (stereo unspecified),3.16 µM (active),–
Cc1occc1C(=O)NNC(=O)c1ccc(F)cc1,inactive,–
CN(C)CC(O)COc1ccc(C(C)(C)c2ccc(OCC(O)CN(C)C)cc2)cc1 (stereo unspecified),inactive,–
O=C(CN1CCN(S(=O)(=O)c2ccccc2)CC1)NC(=O)NCc1ccccc1,inactive,–

Compound,AC50,"activity, negative = inhibition"
O=C(O)[C@@H]1CCCN1,–,-4.77% [at 11.4 µM]
COc1ccc(N(C(=O)COc2ccccc2OC)S(=O)(=O)c2ccc(C)cc2)cc1,25.1 µM (active),–
COc1cccc([C@@H]2Oc3ccc(OC)cc3/C(=N/O[C@@H](C)c3cn([C@H]4COC[C@H]4O)nn3)[C@@H]2O)c1,3.16 µM (active),–
CCOC(=O)CSc1nnc(NC(=O)c2cccc(S(=O)(=O)N3CCCCCC3)c2)s1,–,-15.1% [at 2.29 µM]
CCC(=O)c1ccc(OCc2ccc(C(=O)OC)cc2)c(OC)c1,4.47 µM (active),–
CN(C)C(=O)c1ccc(-c2nc(NC3CCNCC3)c3ccccc3n2)cc1,inactive,–
CC(NC(=O)c1ccc(Cn2cc([N+](=O)[O-])cn2)o1)c1ccccc1 (stereo unspecified),25.1 µM (active),–
CO[C@]1(C2=NCCN2)COc2ccccc2O1,inactive,–
O=C(CSCc1cccc(Cl)c1)NCc1ccc2c(c1)OCO2,1.12 µM (active),–
Cc1ccc(C(=O)N2C3C=CC(C3)C2(C(F)(F)F)C(F)(F)F)cc1 (stereo unspecified),1.12 µM (active),–
Cc1noc(C)c1C(=O)N1CCC[C@@]2(CCN(c3ccccc3)C2)C1,5.01 µM (active),–
CCOC(=O)Cc1c(C)nc2c(C#N)c[nH]n2c1=O,inactive,–
Cc1cc(C(F)F)n2ncc(C(=O)NCc3ccccc3C(F)(F)F)c2n1,inactive,–
COC(=O)[C@@]1(Cc2ccc(OC)cc2)[C@H]2c3cc(C(=O)N4CCCC4)n(CCc4c[nH]c5cc(F)ccc45)c3C[C@H]2CN1C(=O)c1ccccc1,1.26 µM (active),–
CCOC(=O)N/N=C/c1ccccc1F,inactive,–
Cc1cc(Br)cc(C)c1OCCCCN(C)C,inactive,–
CCCOc1ccc(OCCNC2CCCC2)cc1,–,10% [at 2.29 µM]
Cc1ccc(S(=O)(=O)N2CCN(Cc3ccccc3C(F)(F)F)CC2)cc1,8.91 µM (active),–
NC(=O)C1CCN(C(=O)CN2C(=O)c3ccccc3S2(=O)=O)CC1,inactive,–
c1ccc2cc(C3=NCCN3)ncc2c1,inactive,–
CC1=C(C#N)C(NC(=O)C2CCCCC2)(C(F)(F)F)C(=O)N1 (stereo unspecified),inactive,–

Compound,AC50,"activity, negative = inhibition"
CCCC(=O)Nc1ccc(C(=O)NNC(=S)NC(=O)c2cccs2)cc1,inactive,–
Cc1cccc(OCCSCc2nc3ccccc3[nH]2)c1,7.08 µM (active),–
O=C(CSc1nc2ccccc2c(=O)n1CCCC(=O)N1CCCC1)NCc1ccco1,6.31 µM (active),–
Cc1cc(-c2n[nH]c(=S)o2)c(C)n1-c1ccccc1,inactive,–
COc1ccc(-n2c(=O)cnc3cnc(Oc4ccccc4)nc32)cc1,15.8 µM (active),–
Cn1cnc([N+](=O)[O-])c1SCC(=O)O,–,-11.5% [at 11.4 µM]
COc1ccc(N2CCN(Cc3nc4c(c(=O)[nH]c(=O)n4C)n3CCCc3ccccc3)CC2)cc1,2.24 µM (active),–
CSc1nc(C)c2c(n1)N(c1ccc(C(C)C)cc1)CC2,inactive,–
Cn1c(=O)c(-c2cc(F)cc(F)c2)nc2cnc(N3CCOCC3)nc21,inactive,–
CC[N+](CC)(CC)CCOc1ccc(/C=C\c2ccccc2)cc1,inactive,–
Clc1ccc2c(c1)N(CCCN1CCCC13CCCCC3)c1ccccc1S2,–,-16.3% [at 11.4 µM]
COc1cc2c(cc1OC)C(c1ccc(N)cc1)=NNC(=O)C2,12.6 µM (active),–
COc1cccc(=O)c2c(C)n(-c3cc(C)cc(C)c3)c(C)c12,4.47 µM (active),–
COc1ccc2c(c1)N(CC[C@H]1CCCCN1C)c1ccccc1S2,–,-24.2% [at 11.4 µM]
C[C@H]1COC(=O)[C@H]2CCCN2C(=O)[C@@H](C)COC(=O)[C@H](Cc2ccccc2)NC1=O,–,-25.7% [at 11.4 µM]
CC(=O)Oc1cc(C(C)C)c(OCCN(C)C)cc1C,inactive,–
C=CCOC(=O)/C(=C\c1cccc2ccccc12)NC(=O)c1ccccc1,0.2 µM (active),–
N#Cc1ccccc1-c1ccc2ncnc(NCCN3CCOCC3)c2c1,10 µM (active),–
O=c1cc(-c2ccccc2)[nH]c2nc(Cl)ccc12,inactive,–
